Screening data (PubChem)
MARV entry inh: Marburg virus entry inhibition; Marburg virus pseudotyped entry inhibition, cell reporter; Potency, µM (doses to about 37.8 µM), hits mostly inhibitors; actives 1.8% (n = 300,000); AID 540276; calls by dose curve; tested in HEK293 cells
FMDV inh: antivirals against foot and mouth disease virus | FMDV antiviral cell-based qHTS | Potency, µM (doses to about 57.9 µM), usual class: inhibitors | actives 1.2% (n = 410,000) | AID 1159524; calls by dose curve; tested in HEK293T cells; also: read-out not given here; nearly all actives have a fitted effect of over 45% in size
HCV inhibitor: blocks hepatitis C virus; Huh7.5.1 HCVcc-Cre infection, luciferase reporter, 44 h; actives 3.4% (n = 340,000); Potency, µM (series often up to 41.8 µM), most hits filed as inhibitors; AID 651820; active = well fitted inhibition curve with a large enough effect; inconclusive = small, poorly fitted or top-dose-only effect, or another doubt; inactive = no such curve, though single readings can be large or run the other way
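Antiviral activity was scored by luciferase reporter output from cells infected with HCVcc-Cre (~0.5 moi) in presence of compound, 44 h infection period, cells seeded 1,000/well 4 h prior.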
Lassa entry inh: Lassa virus entry inhibition; actives 1.2% (n = 300,000); Lassa virus pseudotype entry inhibition, cell reporter; AID 540256; Potency, µM (titrated, usually from 37.9 µM), hits mostly inhibitors; calls by dose curve; tested in HEK293 cells; also: nearly all actives have a fitted effect of over 50% in size
HCMV inh: inhibitors of human cytomegalovirus; activity change, negative = inhibition, % at 57.5 µM; actives 4.5% (n = 410,000); HFF cells, HCMV-luciferase reporter, 72 h; active compounds read low; AID 1259415; in the data active = activity change below about -60%; inconclusive = no clear call, values can overlap the other calls; inactive = above about -39%
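Luciferase read-out from HCMV-luciferase-infected HFFs (MOI 1 PFU/cell) 72 h post infection at 37C; compounds added after 16 h cell attachment; activity normalized between buffer-only basal and Salinomycin (10uM) inhibitor controls.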
Large screens that a line does not name were inactive. In the library only some 7.9% were active in any assay of this set; here they are far more common.

O=C(CSc1nccn1-c1ccc(F)cc1)Nc1ccc(OC(F)(F)F)cc1	HCMV inh -68.3 (no result: MARV entry inh, HCV inhibitor)
CCc1cc2c(=O)n(Cc3ccco3)c(SCC(=O)N3CCCc4ccccc43)nc2s1	MARV entry inh inconclusive, HCV inhibitor 10µM, Lassa entry inh inconclusive
COc1ccc(S(N)(=O)=O)cc1C(=O)NNC(=O)c1cccc(S(=O)(=O)N2CCOCC2)c1	none
O=C(CN1CCCCCC1)Nc1ccccc1	MARV entry inh inconclusive
CCCCN(C)C(=O)c1oc2ccc(S(=O)(=O)N3CCCCCC3)cc2c1C	FMDV inh 35.5µM, HCMV inh inconclusive (no result: HCV inhibitor)
CCOC(=O)c1c(CN2CCCCC2)n(C)c2cc(Br)c(OC)cc12	MARV entry inh inconclusive, HCV inhibitor inconclusive, Lassa entry inh inconclusive
O=C(Cc1ccccc1)NNC(=O)Cc1ccccc1	none
O=[N+]([O-])c1ccccc1/C=N/NC1=NCCN1	none
CCCc1nc2ccc(NC(C)=O)cc2c(=O)n1Cc1ccccc1Cl	none (no result: MARV entry inh, Lassa entry inh)
Cc1sc2nc[nH]c(=O)c2c1-c1ccc(Cl)cc1	MARV entry inh inconclusive, HCMV inh -74
CC(C)N(CC(=O)Nc1ccc(Cl)cc1C(F)(F)F)C(=O)CCl	MARV entry inh 10µM, FMDV inh 15.8µM, HCV inhibitor 3.98µM, Lassa entry inh inconclusive, HCMV inh -98.8
CCn1c2ccccc2c2cc(CN3CCOc4ccc(C(O)c5cccnc5)cc4C3)ccc21 (configuration not stated)	none (no result: MARV entry inh, HCV inhibitor, Lassa entry inh, HCMV inh)
COc1ccc(CN2CCN(Cc3nc4ccccc4s3)CC2CCO)c(C)c1C (configuration not stated)	FMDV inh inconclusive, HCV inhibitor 6.3µM (no result: MARV entry inh, Lassa entry inh)
CCOC(=O)c1c(-c2ccc(C)o2)csc1NC(=O)CSc1nncs1	HCV inhibitor inconclusive, Lassa entry inh inconclusive, HCMV inh inconclusive (no result: FMDV inh)
Fc1cccc(CSc2ccc3nnc(-c4cccnc4)n3n2)c1	MARV entry inh inconclusive, HCMV inh inconclusive
O=C(CN1C(=O)C2(SCC(=O)N2c2cccc(F)c2)c2ccccc21)NCCc1ccccc1 (configuration not stated)	HCMV inh -107 (no result: MARV entry inh, HCV inhibitor)
Cc1ccc(OCC(=O)Nc2ccc3nc(SCC(=O)N4CCCC4)sc3c2)cc1	FMDV inh inconclusive (no result: HCV inhibitor)
OCCCc1nc2ccccc2n1CCc1ccccc1	none
CC(=O)c1ccc(N2CCN(c3ccccc3O)CC2)c([N+](=O)[O-])c1	MARV entry inh inconclusive, FMDV inh inconclusive
CCN(CC)c1ccc(/C=C/c2cc(-c3ccccc3)c3ccccc3n2)cc1	HCV inhibitor 14µM (no result: MARV entry inh, Lassa entry inh)
O=C(Nc1nc(-c2ccccn2)cs1)C1COc2ccccc2O1 (configuration not stated)	HCV inhibitor 35µM, HCMV inh -83 (no result: MARV entry inh, Lassa entry inh)
CCC(C)NC(=O)c1cccc(NC(=O)c2nsc3ccccc23)c1 (configuration not stated)	Lassa entry inh inconclusive (no result: MARV entry inh, HCV inhibitor)
CCOC(=O)C1CCN(S(=O)(=O)c2ccc(CNC(=O)c3ccccc3)s2)CC1	none (no result: MARV entry inh, Lassa entry inh)
CN(C1CCCCC1)S(=O)(=O)c1ccc(NC(=O)c2ccc(Br)o2)cc1	Lassa entry inh 11µM
CCOc1ccc(N2CC(C(=O)Nc3ccc(S(=O)(=O)NCC4CCCO4)cc3)CC2=O)cc1 (configuration not stated)	none (no result: Lassa entry inh)
Cc1ccc(S(=O)(=O)CCC(=O)N2CCN(c3ccc([N+](=O)[O-])cc3)CC2)cc1	FMDV inh inconclusive, HCV inhibitor 13µM (no result: MARV entry inh, Lassa entry inh)
CCN1CCN(C(=O)c2cnn3c(C(F)F)cc(-c4ccc(C)cc4)nc23)CC1	MARV entry inh inconclusive
CC(=O)Nc1ccc(/C=C/C(=O)c2ccc3c(c2)OCCO3)cc1	none
COc1ccc2cc3c(N)nn(C(=O)c4ccccc4[N+](=O)[O-])c3nc2c1	MARV entry inh inconclusive, HCV inhibitor inconclusive, Lassa entry inh inconclusive, HCMV inh -70
Cc1cccc(Cn2ccc(-c3ccc(Cl)cc3)c(C#N)c2=O)c1	none
COC(=O)[C@]1(C#N)[C@H](C)C(=O)N(C(C)C)[C@@H]1c1ccc(OC)cc1	none (no result: MARV entry inh, FMDV inh, HCV inhibitor, Lassa entry inh)
CCCCc1nc(NC[C@H]2CCCO2)c(C#N)c2c1COC(C)(C)C2	none (no result: FMDV inh, HCV inhibitor, Lassa entry inh, HCMV inh)
COc1ccc(-c2cc3nc(C)cc(-c4ccc(OC)cc4)n3n2)cc1	HCV inhibitor 10µM (no result: MARV entry inh, Lassa entry inh)
CCN(CC)S(=O)(=O)c1ccc(NC(=O)CN(c2ccccc2)S(=O)(=O)N(C)C)cc1	Lassa entry inh inconclusive, HCMV inh -88.8 (no result: HCV inhibitor)
